This is an account of results in PubChem BioAssay.

In assay [1] the test system is Human papillomavirus type 1a protein E7 (residues 44-93). Nature of the assay: HPV1a E7 fragment binders on microarrays, primary screen, biochemical, small-molecule microarray, residues 44-93, 635 nm fluorescence (AID 1108).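 Note: E7 fragment applied at 1 µg/mL in TBST for 1 h at 4 C; score combines spot fluorescence with its signal to noise ratio.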 As to conditions: small-molecule microarray binding, fluorescence 635 nm; higher = more signal.
Assay [2] can be described thus: modulators of HCV replicon luciferase signal, primary screen, HCV replication inhibitor project, Huh7 cells, luciferase reporter (AID 1109).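 Note: huh7 hepatoma cells harbouring a luciferase neomycin HCV replicon reporter; luciferase luminescence as measure of HCV replicon replication; test concentration not given here.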 Particulars: 48 h, higher = more signal. (In general: A replicon is a self-replicating genome or part of one, used to study replication in cells.)
In assay [3] the target is Left-right determination factor 2 (Homo sapiens) (UniProt O00292). Nature of the assay: LEFTY2 binders on small-molecule microarrays, primary screen, biochemical, small-molecule microarray, 635 nm fluorescence scan (AID 1110). Particulars: LEFTY2 binding, higher = more signal.
Chain of Left-right determination factor 2 (Homo sapiens) (O00292 whole entry, looked up): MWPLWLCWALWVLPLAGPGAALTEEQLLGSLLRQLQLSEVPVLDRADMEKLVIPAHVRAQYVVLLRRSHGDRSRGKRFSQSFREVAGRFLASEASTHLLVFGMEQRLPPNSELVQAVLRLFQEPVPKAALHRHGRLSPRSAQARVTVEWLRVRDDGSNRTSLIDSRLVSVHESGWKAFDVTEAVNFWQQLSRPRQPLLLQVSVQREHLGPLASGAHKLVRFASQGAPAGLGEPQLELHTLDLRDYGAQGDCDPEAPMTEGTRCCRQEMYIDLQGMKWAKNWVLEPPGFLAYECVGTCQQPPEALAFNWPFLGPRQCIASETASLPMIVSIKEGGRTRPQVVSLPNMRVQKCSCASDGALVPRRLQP
For assay [4], the target named is Calmodulin-1 (Homo sapiens) (UniProt P0DP23). Nature of the assay: CALM1 binders on microarrays, EGTA buffer, profiling panel, biochemical, small-molecule microarray, Cy5-labelled CALM1 (AID 1111).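 Note: labelled calmodulin applied in Tris saline Tween buffer holding calcium plus EGTA and DTT.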 As to conditions: Cy5-CALM1 binding fluorescence, higher = more signal.
Assay [5] has the same target. Put plainly: calcium-bound CALM1 binders on microarrays, profiling panel, artefact control for SMM control-protein annotation, biochemical, small-molecule microarray, Cy5-labelled CALM1, plus calcium (AID 1112).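 Note: score merges spot fluorescence with signal to noise from triplicate slides.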 Particulars: Cy5-CALM1 binding fluorescence, higher = more signal.
Assay [6] can be described thus: small-molecule microarray binders of probe aWnt5a, primary screen, biochemical, biotinylated probe, 635/667 nm fluorescence (AID 1113).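 Note: score merges 667 nm fluorescence intensity with signal-to-noise per printed feature.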 Particulars: higher = more signal.
A short description of assay [7]: small-molecule microarray binders of probe aShh, primary screen, biochemical, biotinylated probe, 635/667 nm fluorescence (AID 1114).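 Note: probe is biotin-labelled aShh protein from a stem cell growth factor screen; measures binding of labelled protein to compounds printed on the slide; score merges feature fluorescence at 667 nm with signal-to-noise.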 Particulars: higher = more signal.
Assay [8] can be described thus: small-molecule microarray binders of probe aNog, primary screen, biochemical, biotinylated probe, 635/667 nm fluorescence (AID 1115).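 Note: probe is biotinylated aNog protein used at 0.15 µg/mL for 1 h at 4 C; z-score combines 667 nm fluorescence of each spot with its signal to noise.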 Particulars: higher = more signal.
Assay [9] concerns the target Torsin-1A-interacting protein 1 (Homo sapiens) (UniProt Q5JTV8). Put plainly: LAP1 binders from COS7 cell lysate, primary screen, small-molecule microarray, 635/667 nm fluorescence (AID 1116). As to conditions: COS7-hLAP1 lysate binding, 635 nm fluorescence, higher = more signal.
Assay [10] concerns the target Alpha-bungarotoxin (Bungarus multicinctus) (UniProt P60615). Put plainly: alpha-bungarotoxin binders on microarray, profiling panel, artefact control for SMM control protein annotation, biochemical, small-molecule microarray, Alexa647 label, 635/667 nm fluorescence (AID 1117). Particulars: alpha-BTX-A647 binding fluorescence, higher = more signal.

Chain of Alpha-bungarotoxin (Bungarus multicinctus) (P60615 whole entry, looked up): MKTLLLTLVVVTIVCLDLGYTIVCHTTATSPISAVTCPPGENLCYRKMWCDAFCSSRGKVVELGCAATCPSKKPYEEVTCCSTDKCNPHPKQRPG
Chain of Torsin-1A-interacting protein 1 (Homo sapiens) (Q5JTV8 whole entry, looked up): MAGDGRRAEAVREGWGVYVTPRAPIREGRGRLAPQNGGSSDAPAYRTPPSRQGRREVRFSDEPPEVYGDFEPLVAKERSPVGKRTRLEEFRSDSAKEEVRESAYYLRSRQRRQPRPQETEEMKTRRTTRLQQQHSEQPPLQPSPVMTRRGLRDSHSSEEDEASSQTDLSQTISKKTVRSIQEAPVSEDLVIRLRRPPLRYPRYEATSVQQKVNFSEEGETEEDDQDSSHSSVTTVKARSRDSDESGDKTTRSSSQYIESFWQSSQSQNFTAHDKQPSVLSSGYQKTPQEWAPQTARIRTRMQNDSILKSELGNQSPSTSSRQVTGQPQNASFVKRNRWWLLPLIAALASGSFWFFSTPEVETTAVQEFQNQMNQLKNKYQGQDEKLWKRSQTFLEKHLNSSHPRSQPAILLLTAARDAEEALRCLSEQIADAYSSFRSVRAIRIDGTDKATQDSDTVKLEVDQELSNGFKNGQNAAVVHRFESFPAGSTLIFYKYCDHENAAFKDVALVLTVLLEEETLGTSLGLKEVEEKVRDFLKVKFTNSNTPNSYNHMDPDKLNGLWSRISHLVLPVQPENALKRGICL

As to `CN1C(=O)C2C=CC(C(O)Cc3ccccc3)N(Nc3ccccc3)C2C1=O` (stereo not given), the composite z-score was 0.343 in assay [1]; -0.244 in [3]; 1.08 in assay [4]; 0.85 in [5]; -0.0738 in assay [6]; -0.153 in assay [7]. In addition, the composite z-score was found to be 0.338 in [8], 0.439 in assay [9] and 0.428 in assay [10]. The molecule also showed a z-score in assay [2] of -0.12.
For `COc1cc2c(cc1O)C=[N+](Cc1cccc(OC(F)(F)F)c1)CC2`, the composite z-score was -1.28 in assay [1]; -0.402 in assay [3]; -0.579 in [4]; -0.149 in assay [5]; -0.158 in [6]; -0.206 in [7]. In addition, the composite z-score is -0.294 in [8], 0.15 in assay [9] and 0.0656 in assay [10]. The z-score in [2] is -0.556.
Take `CCOC1=C2C(CN(S(=O)(=O)c3ccc(C)cc3)C2c2ccc(C)cc2)C2C(=O)N(c3ccccc3)C(=O)C2C1` (stereo not given): the composite z-score is 1.11 in assay [1]; 0.349 in [3]; 0.861 in assay [4]; 0.528 in [5]; -0.106 in [6]; 0.0893 in assay [7]. Besides, the composite z-score in assay [8] came to 0.194; in [9], 0.326; in assay [10], 0.389. The same molecule yielded a z-score in assay [2] of -0.348.
`CCCC=C(CCC)[C@@H](NC(=O)Oc1ccc(F)cc1)c1ccc(C(=O)OC)cc1`: the composite z-score in [1] turned out to be 1.32; in assay [3] it was 0.354; in assay [4] it was 0.977; in assay [5], 1.13; in assay [6] it was 0.0307; in assay [7], 0.336. Also, the composite z-score in assay [8] was 0.83; in [9], 0.303; in assay [10] it was 0.799. In assay [2], this molecule came in with a z-score of -2.48.
For `COCCOC(=O)N1C(=O)[C@@]2(c3cc(C#CCCO)ccc31)[C@H](C(=O)N1CCN(c3ncccn3)CC1)[C@H]1C(=O)O[C@H](c3ccccc3)[C@H](c3ccccc3)N1[C@@H]2c1ccccc1OCCO`, the composite z-score in assay [1] is 1.37; in assay [3], 0.56; in assay [4], 1.72; in assay [5], 0.55; in assay [6], -0.0614; in assay [7] it was -0.214. Besides, the composite z-score in assay [8] turned out to be 0.207; in assay [9] it was 0.249; in assay [10], 0.64. The z-score in [2] was -1.86.
With `O=C(O)[C@@]1(CCS(=O)(=O)c2ccccc2)COC(c2ccc(OCCCO)cc2)=N1`, the composite z-score is 0.182 in assay [1]; -0.691 in assay [3]; -0.0602 in assay [4]; 0.24 in assay [5]; -0.129 in [6]; 0.0062 in assay [7]. In addition, the results for the composite z-score in assay [8], in assay [9] and in assay [10] were -0.463, 2.98 and 0.451, respectively. The molecule further had a z-score in [2] of -0.615.
With `COC(=O)[C@@]1(Cc2ccc(OC)cc2)[C@H]2c3cc(C(=O)N(C)C)n(CCN4CNCC4=O)c3C[C@H]2CN1C(=O)c1ccccc1`, the composite z-score is -0.662 in [1]; 0.149 in [3]; 0.866 in assay [4]; 0.701 in assay [5]; 0.164 in assay [6]; -0.0793 in [7]. The composite z-score is -0.505 in [8], 0.528 in assay [9] and -0.124 in assay [10]. In assay [2], the z-score was -0.422.
On to `COc1ccc([Si](C)(C)[C@H]2[C@H](CCO)O[C@@]3(C(=O)N(Cc4ccc(N5C(=O)COc6ccccc65)cc4)c4ccccc43)[C@@H]2C)cc1`, for which the composite z-score in [1] is 0.49; in [3], -1.45; in assay [4] it was 0.471; in assay [5], 0.601; in [6], -0.147; in [7], -0.153. The composite z-score in assay [8] was 0.201; in assay [9], -0.373; in assay [10] it was 0.11. In assay [2], this molecule displayed a z-score of -4.92.
Turning to `COCCCN1C(=O)[C@@]2(Cc3ccccc31)c1ccccc1C(=O)N(Cc1ccccc1C(F)(F)F)[C@H]2c1ccc(CO)cc1`, the composite z-score is 0.898 in assay [1]; 0.33 in assay [3]; -0.47 in [4]; -0.206 in assay [5]; 0.439 in assay [6]; -0.243 in assay [7]. For the same molecule, the values for the composite z-score in assay [8], in assay [9] and in [10] were 1.79, 0.094 and 0.33, respectively. Moreover, the z-score in [2] was -0.311.
Turning to `C=C(CCCC)C(=O)CC[C@@H](OC(=O)c1cccnc1)c1ccc(CO)o1`, the composite z-score was 0.94 in assay [1]; 0.654 in [3]; 0.916 in assay [4]; -1.3 in [5]; 0.0003 in assay [6]; -0.0035 in assay [7]. For the same molecule, the composite z-score is -0.0333 in [8], 0.387 in [9] and 0.781 in [10]. In [2], this molecule yielded a z-score of -1.39.
On to `CC(C)C[C@H]1NC(=O)[C@@]23C(=O)N[C@@H](Cc4ccccc4)C2[C@H](C)[C@@]2(C)O[C@H]2C3/C=C/C/C=C\CNC(=O)[C@H](Cc2ccccc2)NC1=O` (stereo not given in full), for which the composite z-score in assay [1] was 1.06; in assay [3], 0.452; in assay [4], -0.434; in assay [5] it was -0.578; in [6], -0.0735; in assay [7], -0.0553. Also, the results for the composite z-score in [8], in assay [9] and in [10] were -0.194, -0.225 and -0.0973, respectively. For the same molecule, the z-score in [2] was -1.32.
Consider `COc1cc(CO)cc(I)c1O[C@H]1C=C(C(=O)NCCO)C[C@@H](N(CCN2CCOCC2)C(=O)C2CCOC2)[C@@H]1O` (stereo not given in full), for which the composite z-score is -0.923 in assay [1]; 0.897 in assay [3]; -0.0002 in assay [4]; -0.543 in assay [5]; -0.247 in assay [6]; 0.0639 in assay [7]. The composite z-score is -0.281 in [8], 0.085 in assay [9] and 0.0392 in [10]. This molecule also gave a z-score in assay [2] of -0.282.
`C=CCC(OC(C)=O)[C@@H]1[C@@H](N(Cc2ccc(-c3cccc(C(F)(F)F)c3)o2)C(=O)Cc2ccc(F)cc2)c2cc(OCCCO)ccc2N1C(=O)Cc1ccc(OC)cc1` (stereo not given in full): the composite z-score in assay [1] is -2.04; in [3], -0.665; in assay [4] it was -0.718; in [5], -0.751; in assay [6] it was -0.18; in assay [7], -0.138. The composite z-score in assay [8] is -0.463; in assay [9], -0.354; in assay [10], -0.167. The same molecule returned a z-score in assay [2] of -1.36.
Regarding `CC(C)(C)OC(=O)CC[C@@]1(C(=O)NCCN2CCOCC2)N=C(c2ccc(OCCCO)cc2)O[C@@H]1c1ccccc1N=[N+]=[N-]`, the composite z-score was found to be 1.32 in assay [1]; 0.609 in [3]; 0.147 in assay [4]; 0.0196 in assay [5]; 0.108 in [6]; 0.171 in assay [7]. Moreover, the composite z-score in [8] was found to be 0.991; in assay [9] it was 0.694; in [10], 0.783. In assay [2], this molecule returned a z-score of -0.291.
With `Cc1ccc(S[C@]2(C(=O)NC3CC3)CC(=O)N(C3Cc4ccccc4C3)[C@@H]2c2ccc(CO)cc2)cc1`, the composite z-score is 1.27 in [1]; -1.7 in [3]; -0.0137 in assay [4]; 0.0662 in assay [5]; -0.258 in [6]; -0.154 in assay [7]. For the same molecule, the values for the composite z-score in assay [8], in assay [9] and in assay [10] were 0.354, 0.439 and -0.441, respectively. The z-score in assay [2] is -1.08.
In the case of `COc1ccc(C(=O)Nc2ccc(CN3C(=O)[C@@]4(O[C@@H](CC(=O)N5CCC[C@H]5CO)[C@H]([Si](C)(C)c5ccc(OC)cc5)[C@H]4C)c4ccccc43)cc2)cc1`, the composite z-score in [1] is 0.825; in assay [3], 1.13; in assay [4], 0.11; in assay [5], -0.654; in [6] it was -0.0643; in [7], 0.0639. Further, the composite z-score is -0.0503 in assay [8], 1.01 in assay [9] and 1.12 in [10]. The same molecule registered a z-score in assay [2] of -2.19.
